Data published in PubChem BioAssay (NCATS).
Results filed as inconclusive are left out. Calls of active or inactive are those of the source. Unless noted, calls follow the shape of the dose curve; as a rule, active = well fitted curve in either direction with a large enough effect (not every such curve was filed as active); inconclusive = small, poorly fitted or top-dose-only effect, or another doubt; inactive = flat fitted curve, though single readings scatter.

Legend:
[1] = AP1 Signaling Pathway (AID 357); details: ME-180 AP-1-bla reporter, EGF-induced, beta-lactamase ratio, 5 h; at 17.2 µM (top of the series) unless noted;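 also: ME-180 reporter cells stimulated with EGF at its EC50 level; % is scaled to controls: 0 for no effect and ±100 for the full control effect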
Outline: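 Cells are seeded overnight, exposed to compound titrations and an EC50 level of EGF for 5 hours at 37 °C, then loaded with CCF4 dye for 2.5 hours. Beta-lactamase activity under the AP-1 element is read as a blue/green ratio.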

[2] = Stat Signaling Pathway (AID 446); details: ME-180 SIE beta-lactamase reporter, IL-6 stimulated, 5 h; at 17.2 µM (top of the series) unless noted;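 also: ME-180 cervical cancer cells given 40 pM IL-6 alongside compound; SIE-controlled beta-lactamase reporter measured as 460/530 nm FRET emission ratio; % is scaled to controls: 0 for no effect and ±100 for the full control effect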
Outline: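 Reporter line: ME-180 cervical carcinoma, SIE-beta-lactamase. Treatment: compound with 40 pM IL-6, 5 hrs, 37 C, in low-serum OPTI-MEM with 10 mM HEPES pH 7.3. Detection: 460/530 nm fluorescence.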

[3] = target: Glucocorticoid receptor (Homo sapiens) (UniProt P04150); test: GR-GFP Redistribution (AID 450;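 active = compounds whose dose series gives a full or clear partial fitted curve of increased nuclear translocation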; also: potency is read from the fitted curve at half-maximal effect)
[4] = target: Glucocorticoid receptor (Homo sapiens) (UniProt P04150); test: GR-EFC Redistribution (AID 451; calls by dose curve; also: potency is read from the fitted curve at half-maximal effect); details: CHO-K1 GR-EFC translocation, beta-gal luminescence, 2 h
Outline: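 Translocation of GR-ED fusion to nuclear EA restores b-gal, read by luminescence after 1 h room-temperature detection. Engineered CHO-K1 biosensor cells, 1,000/well, exposed 2 h at 37 C to titrations up to 46 uM final.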

[5] = target: Mitogen-activated protein kinase 10 (Mus musculus) (UniProt Q61831); test: JNK3 AlphaScreen Assay (AID 530);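 also: kinase came from lysate of stimulated human HepG2 cells; signal reports phosphorylation of biotinylated GST-cJun 1-79 at Ser73 with 10 µM ATP; % is scaled to controls: 0 for no effect and ±100 for the full control effect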
Outline: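 Room-temperature AlphaScreen kinase assay; pre-activated HepG2 lysate as JNK3 source, biotin-GST-cJun(1-79) substrate, 10 uM ATP, compound 15 min preincubation.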

[6] = target: 3',5'-cyclic-AMP phosphodiesterase 4B (Homo sapiens) (UniProt Q07343); test: qHTS Assay for Inhibitors of PDE-IV (AID 607; active = well fitted activation curve with a large enough effect in the main read-out, with a control signal flat, not every such curve was filed as active; also: % of control where 0% means no effect)
Outline: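 Cell-based read-out of cAMP via a modified cyclic nucleotide-gated channel and membrane potential dye (535/590 nm) in HEK293 cells expressing PDE4 endogenously. Compounds tested up to 22.9 uM final; 100 uM RO 20-1724 reference.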

[7] = target: Guanine nucleotide-binding protein G(i) subunit alpha-1 (Homo sapiens) (UniProt P63096); test: qHTS Assay for Inhibitors of RGS12 GoLoco Motif Activity (Green Fluorophore) (AID 879; active = well fitted curve in the direction sought with a large enough effect; an effect the other way counts as inactive or inconclusive;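 also: 0% = labeled peptide with Gαi1 and full inhibition = labeled peptide alone without protein; negative values mean loss of peptide binding seen as reduced polarization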)
Outline: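 Fluorescence polarization assay: 50 nM Gαi1 with 10 nM FITC-labeled RGS12 GoLoco peptide in 10 mM Tris pH 7.5, 150 mM NaCl, 0.1 mM GDP, 0.05% NP40, 10 min at room temperature with compound.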

[8] = target: Pyruvate kinase (Leishmania mexicana) (UniProt Q27686); test: qHTS Validation Assay for Inhibitors of Leishmania Mexicana Pyruvate Kinase (AID 945; active = well fitted curve in the direction sought with a large enough effect; an effect the other way counts as inactive or inconclusive;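 also: 0% = DMSO only neutral control wells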)
Outline: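 Compounds are tested as eight-point concentration series. Reactions contain 0.2 nM LmPYK E451W, 0.5 mM PEP, 0.1 mM ADP, 7 mM MgCl2 and 50 mM KCl at pH 7.2, run 1 h at room temperature, then read by PKLight luminescence.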

[9] = target: Pyruvate kinase PKM (Homo sapiens) (UniProt P14618); test: qHTS Assay for Activators of Human Muscle Pyruvate Kinase (AID 954; active = well fitted curve in the direction sought with a large enough effect, not every such curve was filed as active;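 also: 0% = uninhibited enzyme and -100% = no enzyme or full thiadiazolimine inhibition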)
Outline: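 Human PKM2 activity is measured as ATP generation, detected by luciferase-coupled luminescence. The enzyme (0.1 nM) acts on 0.5 mM PEP and 0.1 mM ADP for 1 h at ambient temperature; data are normalized to uninhibited and full-inhibition wells.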

[10] = target: Alpha-galactosidase A (Homo sapiens) (UniProt P06280); test: Counterscreen for Glucocerebrosidase Inhibitors: qHTS Assay for Human alpha-Galactosidase at pH 4.5 (AID 992; active = well fitted curve in the direction sought with a large enough effect; an effect the other way counts as inactive or inconclusive; also: 0% is about no effect)
Outline: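 Quantitative HTS: compounds tested from 0.7 nM up to 77 uM against 2 nM enzyme with 80 uM 4-MU alpha-D-galactopyranoside. The 20 min room-temperature reaction is stopped with 1M NaOH/1M glycine, pH 10.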

[11] = target: alpha-glucosidase (Oryza sativa, rice) (UniProt Q653V4); test: Counterscreen for Glucocerebrosidase Inhibitors: qHTS Assay for Rice alpha-Glucosidase at pH 5.0 (AID 997; active = well fitted curve in the direction sought with a large enough effect; an effect the other way counts as inactive or inconclusive;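 also: 0% = full activity with enzyme and -100% = basal without enzyme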)
Outline: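 Rice alpha-glucosidase (4 nM final) with 400 uM 4-methylumbelliferyl-alpha-D-glucopyranoside in citrate buffer pH 5.0, 20 min at room temperature, stopped at pH 10; fluorescence 365/440 nm, compounds 0.7 nM–77 uM, AC50 from Hill fits.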

[12] = qHTS Assay for Identification of Small Molecule Antagonists for NFkB Signaling Pathway (AID 895; active = well fitted inhibition curve with a large enough effect in the signal ratio, with a control signal flat, not every such curve was filed as active; the % refers to the signal ratio; also: % is scaled to controls: 0 for no effect and ±100 for the full control effect)
Outline: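 Beta-lactamase reporter read-out (460 and 530 nm emission ratio, 405 nm excitation, 2 hrs substrate loading RT) after 5 hr stimulation with 10 pM TNF alpha in compound-treated NFkB-bla ME-180 cells in low-serum medium.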

[13] = qHTS Assay for Identification of Small Molecule Agonists for Thrombopoietin (TPO) Signaling Pathway (AID 917; active = well fitted curve in the direction sought with a large enough effect; an effect the other way counts as inactive or inconclusive; also: % is scaled to controls: 0 for no effect and ±100 for the full control effect)
Outline: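 Activators of TPO signaling were sought in murine Ba/F3 cells transfected with the human receptor, using a luciferase gene driven by the Glycoprotein IIb promoter; 24-hr compound exposure at 37 C alongside 26 pM TPO, in IL-3-free medium.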

[14] = qHTS Assay for Identification of Small Molecule Agonists for Hypoxia Response Element Signaling Pathway (AID 914; active = well fitted activation curve with a large enough effect in the signal ratio, with a control signal flat, not every such curve was filed as active; the % refers to the signal ratio; also: % of control where 0% means no effect); details: ME-180 (cervical carcinoma) HRE-bla reporter, beta-lactamase ratio, CoCl2, 17 h; activation: hits give high values
Outline: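 A beta-lactamase reporter under hypoxia response element control in ME-180 cells served as the system. Compound titrations plus EC50 CoCl2 ran 17 h at 37 degrees Celsius; AC50 values were fitted from %Activity.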

Sequence of 3',5'-cyclic-AMP phosphodiesterase 4B (Homo sapiens) (Q07343 whole entry, looked up): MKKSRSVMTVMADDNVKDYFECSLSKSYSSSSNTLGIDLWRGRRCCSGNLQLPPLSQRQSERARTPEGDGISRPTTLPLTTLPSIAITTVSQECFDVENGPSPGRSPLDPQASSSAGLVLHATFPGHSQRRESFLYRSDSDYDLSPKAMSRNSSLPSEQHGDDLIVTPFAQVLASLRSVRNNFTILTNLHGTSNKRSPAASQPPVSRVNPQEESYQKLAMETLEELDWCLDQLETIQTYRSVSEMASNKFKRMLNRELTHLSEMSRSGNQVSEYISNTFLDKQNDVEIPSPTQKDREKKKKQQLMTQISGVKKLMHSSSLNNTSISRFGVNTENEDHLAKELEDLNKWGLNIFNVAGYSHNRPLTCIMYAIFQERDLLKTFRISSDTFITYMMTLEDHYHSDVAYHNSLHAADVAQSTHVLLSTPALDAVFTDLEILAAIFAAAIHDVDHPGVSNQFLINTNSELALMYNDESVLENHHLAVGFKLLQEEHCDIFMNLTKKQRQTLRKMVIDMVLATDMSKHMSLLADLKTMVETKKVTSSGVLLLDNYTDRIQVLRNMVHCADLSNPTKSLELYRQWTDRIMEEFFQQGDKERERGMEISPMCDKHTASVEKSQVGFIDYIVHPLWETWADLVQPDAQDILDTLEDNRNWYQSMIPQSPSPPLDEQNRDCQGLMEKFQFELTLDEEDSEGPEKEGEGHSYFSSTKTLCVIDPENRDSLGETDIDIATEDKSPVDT
Sequence of Glucocorticoid receptor (Homo sapiens) (P04150 whole entry, looked up, the tested form may be a part): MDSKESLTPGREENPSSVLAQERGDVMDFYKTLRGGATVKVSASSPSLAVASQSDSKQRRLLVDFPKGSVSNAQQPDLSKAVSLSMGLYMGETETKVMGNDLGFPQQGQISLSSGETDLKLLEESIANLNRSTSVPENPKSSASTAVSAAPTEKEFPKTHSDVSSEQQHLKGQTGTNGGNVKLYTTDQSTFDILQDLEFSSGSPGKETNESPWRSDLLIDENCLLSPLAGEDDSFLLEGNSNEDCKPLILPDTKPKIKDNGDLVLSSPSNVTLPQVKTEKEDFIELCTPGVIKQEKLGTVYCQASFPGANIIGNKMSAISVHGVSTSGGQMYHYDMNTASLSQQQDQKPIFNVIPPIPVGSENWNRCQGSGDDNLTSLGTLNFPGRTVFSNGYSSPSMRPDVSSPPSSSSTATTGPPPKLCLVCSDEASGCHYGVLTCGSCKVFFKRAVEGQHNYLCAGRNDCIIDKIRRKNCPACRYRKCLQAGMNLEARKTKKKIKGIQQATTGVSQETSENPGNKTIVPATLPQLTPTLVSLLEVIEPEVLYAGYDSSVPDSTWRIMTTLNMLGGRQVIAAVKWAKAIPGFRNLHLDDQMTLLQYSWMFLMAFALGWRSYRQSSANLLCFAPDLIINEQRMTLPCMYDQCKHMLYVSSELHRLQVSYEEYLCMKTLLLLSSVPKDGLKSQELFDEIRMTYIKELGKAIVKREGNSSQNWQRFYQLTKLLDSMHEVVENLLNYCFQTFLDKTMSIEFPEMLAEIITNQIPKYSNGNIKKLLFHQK
Sequence of Alpha-galactosidase A (Homo sapiens) (P06280 whole entry, looked up): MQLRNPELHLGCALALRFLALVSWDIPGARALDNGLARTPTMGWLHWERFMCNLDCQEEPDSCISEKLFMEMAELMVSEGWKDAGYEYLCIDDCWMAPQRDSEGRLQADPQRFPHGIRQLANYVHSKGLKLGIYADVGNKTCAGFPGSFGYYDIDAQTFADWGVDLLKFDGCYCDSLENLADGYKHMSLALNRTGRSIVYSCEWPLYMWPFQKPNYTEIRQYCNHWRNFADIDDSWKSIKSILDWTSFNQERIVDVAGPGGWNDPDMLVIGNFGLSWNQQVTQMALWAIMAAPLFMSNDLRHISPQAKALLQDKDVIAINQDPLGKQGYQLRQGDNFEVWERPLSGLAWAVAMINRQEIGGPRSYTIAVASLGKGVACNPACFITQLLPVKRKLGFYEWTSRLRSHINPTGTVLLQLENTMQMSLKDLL
Sequence of Guanine nucleotide-binding protein G(i) subunit alpha-1 (Homo sapiens) (P63096 whole entry, looked up): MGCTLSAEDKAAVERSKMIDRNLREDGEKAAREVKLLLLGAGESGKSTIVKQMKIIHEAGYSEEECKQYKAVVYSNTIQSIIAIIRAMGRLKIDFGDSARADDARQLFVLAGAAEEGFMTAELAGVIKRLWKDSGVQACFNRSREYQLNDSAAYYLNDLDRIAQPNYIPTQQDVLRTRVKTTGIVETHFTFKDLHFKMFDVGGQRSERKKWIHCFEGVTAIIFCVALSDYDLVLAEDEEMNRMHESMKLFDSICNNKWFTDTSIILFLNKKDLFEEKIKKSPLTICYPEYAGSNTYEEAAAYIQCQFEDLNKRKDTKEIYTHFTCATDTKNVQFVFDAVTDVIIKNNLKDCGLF
Sequence of Pyruvate kinase (Leishmania mexicana) (Q27686 2-499 E452W): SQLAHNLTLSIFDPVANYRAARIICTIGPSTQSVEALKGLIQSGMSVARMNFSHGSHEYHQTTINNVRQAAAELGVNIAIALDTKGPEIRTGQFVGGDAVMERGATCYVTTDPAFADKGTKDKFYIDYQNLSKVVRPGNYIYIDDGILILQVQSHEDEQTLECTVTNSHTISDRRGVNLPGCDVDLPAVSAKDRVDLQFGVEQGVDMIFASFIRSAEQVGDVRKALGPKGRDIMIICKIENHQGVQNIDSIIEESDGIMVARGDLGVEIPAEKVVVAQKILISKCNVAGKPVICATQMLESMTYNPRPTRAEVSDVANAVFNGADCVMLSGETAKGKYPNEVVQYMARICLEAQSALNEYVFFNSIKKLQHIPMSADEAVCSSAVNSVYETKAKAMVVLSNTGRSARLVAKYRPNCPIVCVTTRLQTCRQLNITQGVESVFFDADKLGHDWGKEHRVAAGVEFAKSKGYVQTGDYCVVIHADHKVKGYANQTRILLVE
Sequence of Pyruvate kinase PKM (Homo sapiens) (P14618 whole entry, looked up): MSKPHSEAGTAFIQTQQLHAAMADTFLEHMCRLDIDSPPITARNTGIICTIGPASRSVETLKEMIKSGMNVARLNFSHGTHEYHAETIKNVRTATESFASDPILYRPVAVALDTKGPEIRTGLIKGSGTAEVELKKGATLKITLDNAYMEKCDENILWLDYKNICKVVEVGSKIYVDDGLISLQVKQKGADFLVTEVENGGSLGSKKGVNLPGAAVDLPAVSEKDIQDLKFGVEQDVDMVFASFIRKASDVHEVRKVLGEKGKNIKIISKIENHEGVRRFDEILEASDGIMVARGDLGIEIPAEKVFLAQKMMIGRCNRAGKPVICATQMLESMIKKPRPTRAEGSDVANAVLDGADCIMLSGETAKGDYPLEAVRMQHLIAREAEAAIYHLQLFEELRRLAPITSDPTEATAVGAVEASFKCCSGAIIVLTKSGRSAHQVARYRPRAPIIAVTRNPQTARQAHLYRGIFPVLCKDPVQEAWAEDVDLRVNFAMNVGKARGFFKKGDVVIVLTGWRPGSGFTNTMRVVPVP

CCCOc1ccc(C(C)=O)cc1CSCCC#N
inactive: activity change, negative = inhibition [1] -12.7% | activity, negative = inhibition [2] 85.5% | Potency [3] > 20.6 µM

CCOC(=O)c1ccc(N2C(=O)CC(Sc3nnc(C)s3)C2=O)cc1 (configuration not stated)
inactive: activity change, negative = inhibition [1] 6.1% | activity, negative = inhibition [2] 1.82% | Potency [3] > 20.6 µM

C=CCn1c(SCC(=O)OC)nc2sc3c(c2c1=O)CCN(C)C3
inactive: activity change, negative = inhibition [1] -12.5% | activity, negative = inhibition [2] 2.28% | Potency [3] > 20.6 µM

Cc1nc2c(o1)CCc1ccccc1C2N1CCN(C)CC1 (configuration not stated)
inactive: activity change, negative = inhibition [1] 22.5% | activity, negative = inhibition [2] 3.94% | Potency [3] > 20.6 µM

CC(C)Cc1nc(N2CCOCC2)c(C#N)c2c1CCC2
inactive: activity change, negative = inhibition [1] -16.4% | activity, negative = inhibition [2] -0.768% | Potency [3] > 20.6 µM

CC(=O)O[C@H]1C(=O)[C@]2(C)[C@H]([C@H](OC(=O)c3ccccc3)[C@]3(O)C[C@H](OC(=O)[C@H](O)[C@@H](NC(=O)c4ccccc4)c4ccccc4)C(C)=C1C3(C)C)[C@]1(OC(C)=O)CO[C@@H]1C[C@@H]2O
inactive: activity change, negative = inhibition [1] -5.19% | activity, negative = inhibition [2] -2.52% | Potency [3] > 20.6 µM

COc1cc2[nH]c3c(=O)n(CCN(C(C)C)C(C)C)cnc3c2cc1OC
inactive: activity change, negative = inhibition [1] -1.5% | activity, negative = inhibition [2] 6.66% | Potency [3] > 20.6 µM

c1ccc(C2Nc3ccccc3-c3nc4ccccc4n32)nc1 (configuration not stated)
inactive: activity change, negative = inhibition [1] -3.28% | activity, negative = inhibition [2] -0.281% | Potency [3] > 20.6 µM

CCN(CC)CCCn1c(C)cc2c(c1=O)C(c1cccc(Cl)c1)C(C#N)=C(N)O2 (configuration not stated)
inactive: activity change, negative = inhibition [1] -4.22% | activity, negative = inhibition [2] -2.98% | Potency [3] > 20.6 µM

Cc1ccsc1C1NC(=O)c2c(sc3c2CCCC3)N1 (configuration not stated)
inactive: activity change, negative = inhibition [1] -25.1% | activity, negative = inhibition [2] -6.73% | Potency [3] > 20.6 µM

CCOC(=O)C1=C(C)NC(C)=C(C(=O)OC)[C@H]1c1cccc(Cl)c1Cl
inactive: activity change, negative = inhibition [1] -9.86% [at 38 µM] | activity, negative = inhibition [2] -0.0099% [at 38 µM] | Potency [3] > 46 µM | Potency [4] > 46 µM | Potency [5] | Potency [6] | outcome [7] | Potency [8] | outcome [9] | outcome [10] | outcome [11]

COCCCn1cnc2c(c1=O)c1nc3ccccc3nc1n2CCc1ccccc1
inactive: activity change, negative = inhibition [1] -15.7% | activity, negative = inhibition [2] -9.66% | Potency [3] > 20.6 µM

CC(=O)O[C@@H]1[C@H]([N+]2(C)CCCCC2)C[C@@H]2[C@@H]3CC[C@@H]4C[C@@H](OC(C)=O)[C@H]([N+]5(C)CCCCC5)C[C@@]4(C)[C@H]3CC[C@]21C
inactive: activity change, negative = inhibition [1] 13.6% [at 38 µM] | activity, negative = inhibition [2] 18.1% [at 38 µM] | Potency [3] > 46 µM | Potency [4] > 46 µM | Potency [5] | Potency [6] | outcome [7] | Potency [12] | Potency [13] | Potency [8] | outcome [9] | outcome [10] | outcome [11]

C[N+](C)(C)[C@@H](C1=CCCC1=O)c1ccccc1
inactive: activity change, negative = inhibition [1] 3.55% [at 7.69 µM] | activity, negative = inhibition [2] -12.6% [at 7.69 µM] | Potency [3] > 46 µM | Potency [4] > 9.22 µM | activity change, negative = inhibition [5] 5.46% [at 11.4 µM] | Potency [6] | activation [14] -1.62%

CCOC(=O)c1[nH]c2ccc(OC)cc2c1NC(=O)CCN1CCc2ccccc2C1
inactive: activity change, negative = inhibition [1] -5.08% | activity, negative = inhibition [2] -3.49% | Potency [3] > 20.6 µM
